# Data: PubChem BioAssay (Tox21)
# Records with an inconclusive call do not appear. Where a call stands in place of a potency, no number is given. Values without a mark were called inactive. The source made the active and inactive calls. Calls come from the whole dose curve; as a rule, active = well fitted cell-killing curve with a large enough effect in the repeat runs; inconclusive = weak or mixed curves, or effect the other way; inactive = flat fitted curve, though single readings scatter.
# Test: qHTS assay to identify small molecule antagonists of the constitutive androstane receptor (CAR) signaling pathway - cell viability counter screen (AID 1224837); note: nearly all actives have a fitted effect of over 45% in size
# Conditions: HepG2-CYP2B6-hCAR viability, CellTiter-Fluor, 23 h, co-treated with 50 nM CITCO; series mostly up to 92.4 µM
# From the text: National Center for Advancing Translational Sciences [NCATS]
# NIH Chemical Genomics Center [NCGC]
# U.S. Environmental Protection Agency [EPA]
# National Institutes of Environmental Health Sciences [NIEHS]
# National Toxicology Program [NTP]
# U.S. Food and Drug Administration [FDA]
# The constitutive androstane receptor (CAR) is a nuclear receptor which regulates multiple drug metabolizing enzymes (DMEs) and transporters. Activating CAR will generally increase the transcription and subsequent translation of CYP2B6 and CYP3A4. These two DMEs represent about 50% of the drug metabolizing potential in the body. When CAR is deactivated, the metabolizing potential in the body will decrease, subsequently increasing the toxicity in the body or lowering the therapeutic potential of a pro-drug. Recently, there have also been studies performed indicating CARs role in energy metabolism and cancer therapy. Therefore, inhibiting CARs activity could have a potential effect on diabetes and cancer. Identifying environmental toxins and compounds which modulate CAR, through the use of the Tox21 10K compound collection, will be an important step in determining the toxicity and potential therapeutic effects these factors will have on the human body. To differentiate true CAR antagonists from cytotoxic substances, the assay is multiplexed with a cell viability assay.
# Tox21 Assay Protocol Summary:
# A double-stable (hCAR and CYP2B6-2.2kb) transfected cell line, derived from human hepatoma (HepG2) cells, was utilized for the duration of the quantitative high-throughput screens. The HepG2-CYP2B6-hCAR cells were dispensed at 2500 cells/4 uL/well in 1536-well white solid bottom plates using a Multidrop Combi. After the assay plates were incubated at 37 C/5% CO2 for 4 hrs, 23 nL of compounds at 15 concentrations (from 5-48 columns) or positive control (from 1 to 4 columns) were transferred to the assay plates using a Pintool station. One uL of CITCO (final concentration = 50 nM) was added, using a Flying Reagent Dispenser, inside each well. After a 23 hr incubation period at 37 C/5% CO2, 1 uL of CellTiter-Fluor reagent was added into each well of the assay plates using a Flying Reagent Dispenser. The fluorescence intensity in the plates was then measured using a ViewLux plate reader.
SMILES,Potency,"activity change, negative = cytotoxicity"
CCNC(=O)/C=C/c1cccc(Br)c1,inactive,
O=C1c2ccccc2-c2ccccc21,inactive,
CCCOCCOCCOCCO,inactive,
O=C(O)c1c(Cl)ccc(Cl)c1Cl,inactive,
CCC(O)C(C)(C)C (stereo not given),inactive,
NS(=O)(=O)c1ccccc1OC(F)(F)F,inactive,
CC(=O)N1CCN(c2ccc(O)cc2)CC1,inactive,
CC(=O)Nc1ncc([N+](=O)[O-])s1,inactive,
O=C(Oc1ccccc1C(=O)O)c1ccccc1O,inactive,
CCCCOC(=O)[C@@H](C)Oc1ccc(Oc2ccc(C(F)(F)F)cn2)cc1,inactive,
COc1cc2c3cc1Oc1cc(ccc1O)C[C@@H]1c4c(cc(OC)c(O)c4Oc4ccc(cc4)C[C@@H]3N(C)CC2)CC[N+]1(C)C,inactive,
NC(=O)NC(=O)Cc1ccccc1,inactive,
CC(C)CCCC(C)CC=O (stereo not given),inactive,
Cc1ccccc1C,inactive,
CC(=O)OC[C@H]1O[C@@H](OC(C)=O)[C@H](OC(C)=O)[C@@H]1OC(C)=O,inactive,
C=COCCOCCOC=C,inactive,
C=C[Si](C)(C)O[Si](C)(C)C=C,inactive,
Oc1ccccc1Cc1ccccc1O,inactive,
CCCCCCCCCCCCC1CO1 (stereo not given),inactive,
CC(C)(C)c1ccc(C=O)cc1,inactive,

SMILES,Potency,"activity change, negative = cytotoxicity"
CCCCOC(=O)C(=O)OCCCC,inactive,
CCCCCCCCCCCCCCCCI,,-13% [at 19 µM]
Cc1nc2n(c(=O)c1CCN1CCC(C(=O)c3ccc(F)cc3)CC1)CCS2,inactive,
O=C1CC[C@H](C(=O)N2CCCCC2)N1,inactive,
CCNC(=O)NCCCOc1cccc(CN2CCCCC2)c1,inactive,
C[CH2][Ge]([Cl])([CH2]C)[CH2]C,inactive,
Cc1cc(C)cc([N+](=O)[O-])c1,inactive,
O=c1cc(O)c(Cl)c[nH]1,inactive,
Nc1ccc(S(=O)(=O)NC(=O)c2ccccc2)cc1,inactive,
C=C(C)C(=O)OCCCCCCOC(=O)C(=C)C,inactive,
CC(C)COC(=O)CC(C(=O)OCC(C)C)S(=O)(=O)O (stereo not given),inactive,
CC(C)=CC(C)(C)C,inactive,
CCOC(=O)CCCCCCCCC(=O)OCC,inactive,
CC(C)(c1ccc(Oc2ccc3c(c2)C(=O)OC3=O)cc1)c1ccc(Oc2ccc3c(c2)C(=O)OC3=O)cc1,inactive,
O=C1NC2NC(=O)NC2N1 (stereo not given),inactive,
O=C(O)CCNC(=O)c1ccccc1,inactive,
CCN(Cc1cccc(S(=O)(=O)O)c1)c1ccccc1,inactive,
NC(=O)NNC(N)=O,inactive,
C=CCOc1c(Br)cc(Br)cc1Br,inactive,
O=S(=O)(O)c1cc(O)ccc1O,inactive,
